# Test results as given in PubChem BioAssay AID504339 (National Center for Advancing Translational Sciences (NCATS), 2011).
# Screen size: about 390,000 compounds; about 17,000 (4.4%) were called active. Entries that show only a call come without a potency. About 8% were inconclusive and are not listed. Only a selection was taken, and actives are over-represented in it overall. Unmarked numbers belong to inactive results. Calls come from the whole dose curve; as a rule, active = well fitted inhibition curve with a large enough effect; inconclusive = small, poorly fitted or top-dose-only effect; inactive = no such curve, though single readings can be large or run the other way.
# Biological target: Lysine-specific demethylase 4A (Homo sapiens) (UniProt O75164)
# Sequence (O75164 whole entry, looked up, the tested form may be a part): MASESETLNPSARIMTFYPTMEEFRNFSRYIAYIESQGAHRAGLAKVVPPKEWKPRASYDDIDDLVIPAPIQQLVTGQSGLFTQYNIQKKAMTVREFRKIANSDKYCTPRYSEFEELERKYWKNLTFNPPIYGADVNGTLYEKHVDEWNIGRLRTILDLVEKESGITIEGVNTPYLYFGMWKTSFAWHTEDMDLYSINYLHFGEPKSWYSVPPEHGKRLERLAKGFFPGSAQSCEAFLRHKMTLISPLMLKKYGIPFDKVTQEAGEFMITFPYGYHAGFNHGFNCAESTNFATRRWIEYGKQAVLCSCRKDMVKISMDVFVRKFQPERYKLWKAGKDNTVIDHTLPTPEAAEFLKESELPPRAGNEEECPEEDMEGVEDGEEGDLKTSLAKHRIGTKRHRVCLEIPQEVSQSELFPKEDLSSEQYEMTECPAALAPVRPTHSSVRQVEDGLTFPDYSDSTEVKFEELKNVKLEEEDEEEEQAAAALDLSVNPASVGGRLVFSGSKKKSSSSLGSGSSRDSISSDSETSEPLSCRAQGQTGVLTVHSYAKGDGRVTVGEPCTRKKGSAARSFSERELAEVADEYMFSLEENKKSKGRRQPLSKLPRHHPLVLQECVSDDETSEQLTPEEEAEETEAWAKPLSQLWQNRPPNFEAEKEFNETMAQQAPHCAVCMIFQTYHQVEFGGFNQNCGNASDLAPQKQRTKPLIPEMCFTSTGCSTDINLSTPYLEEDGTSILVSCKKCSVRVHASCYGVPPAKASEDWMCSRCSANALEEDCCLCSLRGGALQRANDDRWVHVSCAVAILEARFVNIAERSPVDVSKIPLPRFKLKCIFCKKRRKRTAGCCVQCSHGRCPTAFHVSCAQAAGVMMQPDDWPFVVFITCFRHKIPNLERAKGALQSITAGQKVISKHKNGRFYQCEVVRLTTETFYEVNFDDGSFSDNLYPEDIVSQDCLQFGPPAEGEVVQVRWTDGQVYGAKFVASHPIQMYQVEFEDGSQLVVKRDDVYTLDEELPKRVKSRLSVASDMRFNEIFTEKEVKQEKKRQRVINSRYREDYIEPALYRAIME
# Assay: qHTS Assay for Inhibitors of JMJD2A-Tudor Domain; note: nearly all actives have a fitted effect of over 50% in size
# Conditions: AlphaScreen JMJD2A-Tudor / H3K4me3 peptide binding; series mostly up to 114 µM
# Potency is the fitted concentration of half-maximal effect.
Structure (SMILES),Potency,"activity change, negative = inhibition"
CC1CCN(CC(=O)Nc2nccs2)CC1,inactive,
CCOc1ccccc1NC(=O)Cn1c(=O)n(Cc2ccccc2)c(=O)c2c(C)c(C(=O)N(C)C)sc21,inactive,
CCN(CC)S(=O)(=O)c1ccc2c(c1)nc(CN(C)C(=O)Nc1ccc(Cl)cc1)n2C,inactive,
C=CCN(CC=C)CCOc1ccccc1[N+](=O)[O-],1 µM (active),
CCc1cc2c(cc3c(=O)n(CC(=O)NCCc4ccc(OC)c(OC)c4)ncn32)s1,89.1 µM (active),
COc1ccc(S(=O)(=O)NCC(c2ccc(C)cc2)N2CCN(C)CC2)cc1OC (stereo not drawn),inactive,
O=C(COc1ccccc1[N+](=O)[O-])NC1CC1,inactive,
COc1ccc(CCNC(=O)CCCn2c(=O)c3ccccc3n(Cc3ccc(F)cc3Cl)c2=O)cc1OC,inactive,
COC(=O)c1cc2occc2n1Cc1nc(-c2ccc(C)cc2)oc1C,inactive,
COc1cc(OC)c(NC(=O)c2cnc(N3CCCC3)nc2C)cc1Cl,inactive,
O=C(Nc1nnc(Cc2ccc(Cl)cc2)s1)c1cccnc1,inactive,
CCOc1cccc(C(=O)Nc2nnc(S(=O)(=O)N(C)c3ccc(C)cc3)s2)c1,inactive,
CC1CCCCN1S(=O)(=O)c1ccc(C(=O)Nc2nnc(-c3cccs3)o2)cc1 (stereo not drawn),,-1.53% [at 11.4 µM]
CCOC(=O)c1ccc(CN(Cc2ccccc2)S(=O)(=O)c2ccc(Cl)cc2)cc1,inactive,
C[C@@H](NC(=O)c1nc[nH]c1C(=O)N1CCN(C(=O)OC(C)(C)C)CC1)c1ccccc1,79.4 µM (active),
O=C(Nc1ccccc1Cl)N1CCC(CN2CCCCC2)CC1,inactive,
C=CCn1c(C23CC4CC(CC(C4)C2)C3)n[nH]c1=S,11.2 µM (active),
CCOc1ccc(S(=O)(=O)NCCCn2ccnc2)cc1NC(C)=O,inactive,
Cc1ccc(/C=C(\C#N)C(=O)Nc2cc(C)ccc2C)cc1,inactive,
COc1ccc(NC(=O)CN(C)C(=O)c2n[nH]c3ccccc23)cc1,inactive,
Cc1cccc(CSc2nc3ccncc3n2CC(=O)N(C)C2CCCCC2)c1,inactive,

Structure (SMILES),Potency,"activity change, negative = inhibition"
Cc1ccc(C)n1-c1nnc(N2CCC(C(=O)NCc3ccc(F)cc3)CC2)s1,inactive,
O=C(CN1C(=O)CCn2nc(-c3ccccc3)cc21)NCc1ccccc1,inactive,
CC(=O)Nc1ccc(S(=O)(=O)N2CCN(c3ccccc3)CC2)cc1,inactive,
Cc1ccccc1CNC(=O)CSc1nnc(C)c2c(C)n(-c3ccccc3)nc12,inactive,
CCOC(=O)C1CCCN(C(=O)c2ccc(-n3ccc4ccccc43)s2)C1 (stereo not drawn),inactive,
COc1ccc(CNc2nnnn2C)cc1,inactive,
COc1ccc(C2/C(=C(/O)c3ccc(OC(C)C)cc3)C(=O)C(=O)N2CCCN2CCOCC2)cc1 (stereo not drawn),inactive,
CSc1nnc(SCc2nc3sc(C(=O)O)c(C)c3c(=O)[nH]2)s1,12.6 µM (active),
COc1ccccc1CNC(=O)CCCCn1c(=O)c2ccccc2n(CC(=O)Nc2cc(Cl)ccc2C)c1=O,inactive,
CCCCC(CC)CNCc1cccn1CCN1CCOCC1 (stereo not drawn),28.2 µM (active),
CCC(=O)c1ccc(OCC(=O)Nc2ccc(N3CCCCC3)cc2)cc1,inactive,
COc1cc(C2CC(=O)Oc3cc(OC)c(OC)c(OC)c32)cc(OC)c1OC (stereo not drawn),inactive,
Cc1cccnc1NC(=O)CSc1nnc(COc2ccc(C(C)C)cc2)n1C,inactive,
Cc1ccc(NC(=O)CNCc2ccccn2)cc1S(=O)(=O)N(C)C,56.2 µM (active),
ON=C1/C(=N\O)CC2(C/C1=N/O)OCCO2,28.2 µM (active),
CC(=O)Nc1cccc(NC(=O)CSc2cn(CC(=O)N3CCCC3)c3ccccc23)c1,inactive,
Cc1ccc2c(c1)C(c1ccccc1)N(C(=O)c1ccc(F)cc1)CC(=O)N2 (stereo not drawn),inactive,
CC(=O)OC(COc1ccc(F)cc1)Cn1cnc2ccccc21 (stereo not drawn),79.4 µM (active),
Oc1ccc(/C=N/N(Cc2ccccc2)c2ccccc2)cc1,44.7 µM (active),
CC(C)(C)n1c(=O)[nH]c2c(c1=O)CCC2,inactive,
O=c1cc(CO)oc(CN2CCC(Cc3ccccc3)CC2)c1O,inactive,

Structure (SMILES),Potency,"activity change, negative = inhibition"
CC1CCN(CCC(=O)Nc2ccccc2)CC1,inactive,
CCOC(=O)c1ccc(NC(=O)CC2C(=O)N(c3cccc(OC)c3)C(=O)N2C2CCCCC2)cc1 (stereo not drawn),inactive,
CCc1nnc(SCc2c(F)cccc2Cl)c2cc3sccc3n12,inactive,
COC(=O)C1=C(C)N(C(C)c2ccccc2)C(=O)/C1=C\c1ccco1 (stereo not drawn),25.1 µM (active),
CN(C)/C=C/C(=O)c1ccccc1F,inactive,
CCCOc1ccccc1-c1nc(SCCC(=O)O)n[nH]1,inactive,
CC(=O)c1sc(N/N=C/c2ccc(C(C)C)cc2)nc1C,inactive,
COc1ccc(C2Nc3ccc(NC(=O)COC(C)=O)cc3C(=O)N2Cc2ccccc2)cc1COc1ccc(NC(C)=O)cc1 (stereo not drawn),79.4 µM (active),
O=C(c1ccc(C(F)(F)F)cc1)N1CCC(c2nc(-c3ccc(S(=O)(=O)N4CCCC4)cc3)no2)CC1,inactive,
O=C(COc1ccc(Cl)cc1)Nc1ccc2c(c1)OCO2,inactive,
CCCn1c2ccccc2c2cnn(CC(=O)N3CCCC(C(=O)OCC)C3)c(=O)c21 (stereo not drawn),79.4 µM (active),
COc1ccc(-c2nnc(-c3ccc4ccccc4c3)o2)cc1,inactive,
Nc1ccc(N=Nc2ccccc2Cl)c(N)n1,25.1 µM (active),
COc1ccc(N2CCN(C(=O)CNC(=O)c3ccc(Br)o3)CC2)cc1,inactive,
CC(=O)Nc1ccc(NC(=O)CS(=O)(=O)c2cn(CC(=O)N3CCCCC3)c3ccccc23)cc1,inactive,
CN(CC(=O)Nc1cccc(C(F)(F)F)c1)S(=O)(=O)c1cccs1,inactive,
CCN(CC)c1nc(C#N)nc(OC)n1,inactive,
COCCCn1c(SCC(=O)NC2CCCC2)nnc1-c1ccccc1,inactive,
Cn1c(=O)c2c(ncn2CC(=O)Nc2cccc(C(F)(F)F)c2)n(C)c1=O,inactive,
CC1=C(c2ccc(Cl)cc2)S(=O)(=O)N=C1N1CCN(c2cc(C)ccc2C)CC1,inactive,
Cc1csc2nc(COc3ccc(NC(=O)COc4ccccc4)cc3)cc(=O)n12,inactive,
